High-throughput results (PubChem BioAssay)
Hits are enriched below; roughly 11% of the tested compounds scored in any of these assays.
USP28 inh: inhibitors of human USP28 deubiquitinase; purified USP28, Ub-rhodamine cleavage fluorescence, 30 min; inhibition, % at 25 µM; hit rate 3% among 47,000
USP17 inh: inhibitors of human USP17 deubiquitinase | A8MUK1 | purified USP17, Ub-rhodamine cleavage fluorescence, 3 h | inhibition, % at 50 µM | hit rate 6.5% among 47,000
USP30 inh: inhibitors of human USP30 deubiquitinase. purified USP30, Ub-rhodamine cleavage fluorescence. Q70CQ3. inhibition, % at 25 µM. hit rate 5.3% among 47,000
The depositor's hits bear a star. Rule as the data show it: active = inhibition above about 30%; inactive = the rest.

For O=C(Nc1nc2ccc(F)cc2s1)c1cccc2c(Br)cccc12 the results were USP28 inh -1, USP17 inh 33* and USP30 inh 23.
Screening N#Cc1c(-c2ccc(Cl)cc2)cc(-c2cccs2)nc1N returned USP28 inh 27, USP17 inh 38* and USP30 inh -8.
Screening Cc1sc(NC(=O)CN2CCOCC2)nc1-c1ccc2c(c1)CCN2C(=O)C(C)C returned USP28 inh 0, USP17 inh -8 and USP30 inh -30.
Cn1nc(C(=O)N2CCCC2)c2c1CN(Cc1ccc3c(c1)OCO3)C2 was read as USP28 inh 0, USP17 inh -16 and USP30 inh 13.
For CC1=C(C(=O)Nc2ccccn2)C(c2ccc3c(c2)OCO3)n2ncnc2N1 (stereo not drawn) the results were USP28 inh 33*, USP17 inh 12 and USP30 inh 18.
Cc1nc(CN2CCC3(CC2)OC(C(=O)Nc2cccnc2)Cn2ccnc23)cs1 (stereo not drawn) was read as USP28 inh 5, USP17 inh 4 and USP30 inh 0.
Screening Cc1ccc(-c2cc(CNC(=O)c3ccccc3F)no2)cc1 returned USP28 inh 17, USP17 inh 8 and USP30 inh 5.
N#Cc1cc2c(nc1SCC(=O)Nc1ccc(F)cc1)CCCC2=O was read as USP28 inh 0, USP17 inh 2 and USP30 inh -26.
For COc1ccc(NC(=O)CS(=O)c2ccc(Cl)c(Cl)c2)cc1 (stereo not drawn) the results were USP28 inh 11, USP17 inh 5 and USP30 inh 47*.
`CC[C@@H]1CCC[C@H](C)CC[C@@H](O[C@@H]2O[C@@H](C)[C@@H](O)[C@@H](N)[C@H]2O)[C@H](CC)CCCNC1=O` gave USP28 inh 83*, USP17 inh 83* and USP30 inh 95*.
`Cc1ccc(-c2ncc(C(=O)Nc3ccc(Cl)cc3)c(-c3ccncc3)n2)cc1` gave USP28 inh -130, USP17 inh -104 and USP30 inh inactive.
Cc1cc(C(=O)N[C@H]2[C@H](O)[C@H](O)C[C@@H]2c2ccc(C(F)(F)F)nc2)no1 was read as USP28 inh 5, USP17 inh 26 and USP30 inh 10.
For COc1c2c(cc3c1C(C(=O)Nc1ccc(C)c(C)c1)N(C)CC3)OCO2 (stereo not drawn) the results were USP28 inh -8, USP17 inh -12 and USP30 inh -8.
Screening Clc1cccc(-n2cc(-c3noc(-c4ccncc4)n3)nn2)c1 returned USP28 inh -7, USP17 inh -32 and USP30 inh -9.
For Cc1ccc(N(C(=O)CCCC(=O)Nc2ccccn2)C(C(=O)NC2CCCC2)c2ccc(F)cc2)c(C)c1 (stereo not drawn) the results were USP28 inh 1, USP17 inh 16 and USP30 inh 9.
For c1coc(-c2cc3nc(NCCCn4ccnc4)ccn3n2)c1 the results were USP28 inh 23, USP17 inh 46* and USP30 inh -92.
For CCOC(=O)Cn1c(=O)c(C(=O)NC(=O)OCC)cn(Cc2cccs2)c1=O the results were USP28 inh 1, USP17 inh 22 and USP30 inh 31*.
O=C(c1csc2ccccc12)N1CCN(c2ccccc2F)CC1 was read as USP28 inh 24, USP17 inh 12 and USP30 inh 29.
Screening COc1cccc(N2CCN(c3ccc4nnc(CCC(=O)NC5CCCC5)n4n3)CC2)c1 returned USP28 inh 7, USP17 inh 22 and USP30 inh 20.
`O=C(c1cc(C2CC2)[nH]n1)N1CCCCC1` gave USP28 inh 12, USP17 inh 17 and USP30 inh 8.
Screening N#Cc1ccc(NC(=O)c2ccc(S(=O)(=O)N3CCCCC3)cc2)cc1 returned USP28 inh 26, USP17 inh 17 and USP30 inh 54*.
Screening Cc1cc2nc(Sc3nnc4ccccn34)c3ccccc3n2n1 returned USP28 inh 3, USP17 inh 10 and USP30 inh 18.
Screening O=C(Cn1cnc2c(c1=O)CCN(Cc1ccccc1)C2)Nc1ccccc1Cl returned USP28 inh -27, USP17 inh -32 and USP30 inh -50.
For COc1cccc(NC(=O)CCCSc2nc3ccccc3[nH]2)c1 the results were USP28 inh 37*, USP17 inh -5 and USP30 inh -7.
For Cn1c(SCCOc2ccccc2Cl)nnc1-c1ccc2c(c1)OCCO2 the results were USP28 inh 38*, USP17 inh 17 and USP30 inh 39*.
`COc1ccc(C(N)=O)c(OCc2noc(-c3ccccc3Cl)n2)c1` gave USP28 inh -28, USP17 inh -25 and USP30 inh -127.
O=C(Nc1ccc(N2CCN(c3ccccc3)C2=O)nc1)C1CCOC1 (stereo not drawn) was read as USP28 inh 10, USP17 inh 26 and USP30 inh 35*.
COc1cccc(CNC(=O)CN2C(=O)CSc3cccn3-c3ccccc32)c1 was read as USP28 inh -18, USP17 inh -13 and USP30 inh -21.
For COc1cc2c(cc1OC)-c1cc(Oc3cccc(Cl)c3)nc(=O)n1CC2 the results were USP28 inh -104, USP17 inh -114 and USP30 inh -328.
CC(C)Cc1nc2sc3c(SCC(=O)NC(c4ccccc4)c4ccccc4)ncnc3c2c2c1CCC2 was read as USP28 inh 1, USP17 inh 0 and USP30 inh 12.
Cc1cccc(C(=O)NCC(c2ccco2)N2CCCCC2)c1 (stereo not drawn) was read as USP28 inh -20, USP17 inh -5 and USP30 inh -52.
Screening NC(=O)C1CCN(C(=O)CN2CCCC2Cn2cccn2)CC1 (stereo not drawn) returned USP28 inh -108, USP17 inh -122 and USP30 inh -422.
`Cc1ccc(NC(=O)c2cc(=O)c3ccccc3o2)cc1S(=O)(=O)N1CCOCC1` gave USP28 inh 21, USP17 inh 7 and USP30 inh 35*.
`CO[C@H]1/C=C/C=C\C=C\C[C@@H](OC(=O)[C@H](C)NC(=O)C2CCCCC2)[C@H](C)[C@@H](O)/C(C)=C\CCC2=CC(=O)C=C(NC(=O)C1)C2=O` gave USP28 inh 4, USP17 inh 46* and USP30 inh -14.
`COc1ccc(Cn2nnnc2CN2CCN(c3nc4ccccc4s3)CC2)cc1` gave USP28 inh 7, USP17 inh -4 and USP30 inh 20.
CC1CCN(S(=O)(=O)N2CCCC(C(=O)NCCCN3CCC(N4CCCCC4)CC3)C2)CC1 (stereo not drawn) was read as USP28 inh -21, USP17 inh -21 and USP30 inh -51.
For O=C(Nc1ccccc1F)C1=NOC2(CCNCC2)C1 the results were USP28 inh 39*, USP17 inh 34* and USP30 inh 34*.
Screening CN(C)c1ncc(C2Nc3cc(Cl)ccc3C3=NCCN32)cn1 (stereo not drawn) returned USP28 inh -12, USP17 inh -7 and USP30 inh -6.
`COc1ccc(COc2ccc3c(C)c(CC(=O)N4CC[C@@]5(O)CCCC[C@H]5C4)c(=O)oc3c2)cc1` gave USP28 inh 20, USP17 inh 46* and USP30 inh 52*.
O=C(c1cnccn1)N1C[C@H]2C[C@H]3[C@](C1)(CN(Cc1ccc(Cl)cc1)S3(=O)=O)O2 was read as USP28 inh 9, USP17 inh 0 and USP30 inh 16.
Screening COc1ccc(NC(=O)CCc2nc3ccccc3c(=O)[nH]2)cc1 returned USP28 inh -13, USP17 inh -22 and USP30 inh -46.
